We go through 49 compounds from ChEMBL document CHEMBL3988442, “University of Dundee, Small-Polar-MMV Screening Library” (2021).

Each structure is given as a SMILES string. In all, about 69,000 compounds went through this assay and about 1,000 (1.4%) showed an effect of 50% or more. Only a selection was taken, and strong results are over-represented in it overall.

This experiment deals with Leishmania donovani. The experiment in a line: Leishmania intramacrophage assay. Format: functional, organism-based. On the set-up: scale not given: in the data most compounds retested in dose-response had high values.

As for `COc1ccc([C@@H]2C[C@H](NC(C)=O)C[C@H](CCc3ccccc3)O2)cn1`, the “Percent Effect” value (30.3 µM, […]) is on record as 22.12%.
In the case of `N#Cc1cccc(C(=O)N2C[C@H]3CC[C@@H]2CN(C(=O)C2CCC2)C3)c1`, the “Percent Effect” value (30.3 µM, […]) is on record as 15.5%.
On to `CS(=O)(=O)NCc1cn2c(n1)CN(Cc1cccnc1)CC2.O=C(O)C(F)(F)F.O=C(O)C(F)(F)F`, for which the “Percent Effect” value (30.3 µM, […]) is on record as 33.92%.
The same measure, in the same setting: with `O=C(Cc1ccccc1)NC[C@H]1Cn2ccnc2CO1` the figure was 5.132%; with `Cc1cc(N2CCC(N(C)C(=O)c3ccc(C#N)cc3)CC2)nc(C)n1`, 14.71%.
Same read-out and setting: with `CCC(C)Oc1ccc(CNCCNC(C)=O)cc1Cl` (centres undefined) the figure was 40.54%; with `NC(=O)CN1CCC(OCc2ccc(Cl)c(Cl)c2)CC1`, 39.98%.
As to `Cc1cc2nc(C(C)C)cc(N3CCC(N(C)C)C3)n2n1` (centres undefined), where the note is “30.3 µM, […]”, the “Percent Effect” value was found to be 15.59%.
Consider `Cc1ncc(C)c(N2CCCC(CO)(Cc3cccc(Cl)c3)C2)n1` (centres undefined), for which the “Percent Effect” value (30 µM, 30.03 µM) is 20.29%.
Turning to `Cc1ccc(-c2cc(CNc3ncnc4c3CCNCC4)no2)cc1`, for the setting “30.3 µM, […]”, the “Percent Effect” value is 97.6%.
Turning to `Cc1cccc(CN2CCc3ncnc(N4CCOCC4)c3CC2)n1.O=C(O)C(F)(F)F`, the “Percent Effect” value (30 µM, 30.03 µM) is -4.013%.
With `COc1ccc(C(C)NCc2ccnn2C)cc1Cn1cccn1` (centres undefined), the “Percent Effect” value (30.3 µM, […]) worked out at 30.62%.
The same measure, in the same setting: next, `CCNC(=O)[C@@H]1C[C@H](N)CN1Cc1ccc(-c2cc[nH]n2)o1`: 11.56%.
The same measure, in the same setting: next, `O=C1CCCN1CCCN1CCCCC1Cn1cncn1` (centres undefined): 26.96%; `CC(C)(C)OC(=O)N[C@@H]1C[C@@H](O)CN(C(=O)c2cccc(F)c2)C[C@H]1O`: 29.87%; `CN(C)CCn1cc(NC(=O)NC(C)(C)c2nccs2)cn1`: 7.741%.
Still for that read-out and setting: next, `Cn1ccnc1C(=O)NC[C@@H]1OC[C@H]2CN(CC3CC3)CC[C@H]21.O=C(O)C(F)(F)F`: 33.21%; `Cc1ccc(SCCN(C)C(=O)c2cn([C@H]3CC[C@@H](N)CC3)nn2)cc1`: -26.18%; `CC(C)CN1CCC2(CCN(Cc3nccs3)CC2)C1=O.O=C(O)C(F)(F)F`: 12.73%.
Regarding `O=C1CC(c2cccnc2)c2c(c(C(=O)O)cn2-c2cccc(F)c2)N1` (centres undefined), where the note is “30.3 µM, […]”, the “Percent Effect” value is 52.29%.
For the compound `CS(=O)(=O)N1CCC[C@]2(C[C@@H](Oc3ncccc3F)CO2)C1.O=C(O)C(F)(F)F`, the “Percent Effect” value (30 µM, 30.03 µM) is on record as 22.25%.
On to `O=C(Cn1ccc2cc(Br)ccc21)NC[C@@H]1CCCN2CCCC[C@H]12`, for which the “Percent Effect” value (30.3 µM, […]) came out at 50.79%.
Same read-out and setting: next, `CN1CCN(c2nsc(-c3cccnc3)c2C#N)CC1`: 11.24%.
Consider `Cc1c(C)n(Cc2ccccn2)c2nc3c(c(N)c12)CCCCC3`, for which the “Percent Effect” value (30.3 µM, […]) is reported as 38.18%.
On the same count and under the same terms, with `COCCN(Cc1cccs1)c1nc(CCN)nc2ccccc12` the figure was 70.83%; with `CCCC(C#N)NC(=O)Cc1csc(CC)n1` (centres undefined), 15.43%; with `Cc1ccc(C(=O)N2CCC3(CCC(=O)N(CC(N)=O)C3)CC2)cc1`, -8.473%.
On the same count and under the same terms, with `CNC(=O)c1nc(CC(=O)Nc2cccc(C(F)(F)F)c2)no1` the figure was -13.79%.
Regarding `CC(C)Cc1cc(NC(=O)c2cc(Cl)c[nH]2)n(C)n1`, the “Percent Effect” value (30 µM) is recorded as -56.19%.
For `COc1cc(N2CCCC(CO)(Cc3ccccc3F)C2)ncn1` (centres undefined), the “Percent Effect” value (30.3 µM, […]) is reported as 63.9%.
On the same count and under the same terms, with `N#Cc1cccnc1N1CCCC(CO)(Cc2ccccc2F)C1` (centres undefined) the figure was 2.884%; with `CC(=O)c1ccc(N2CCCC(CO)(Cc3ccccc3F)C2)nc1` (centres undefined), 13.31%.
On the same count and under the same terms, with `Nc1cc(N2CCCC(CO)(Cc3ccccc3F)C2)nc(N)n1` (centres undefined) the figure was 94.26%.
On the same count and under the same terms, next, `OCC1(Cc2ccccc2F)CCCN(c2ccc3ccccc3n2)C1` (centres undefined): 23.98%; `N#Cc1cccc(N2CCCC(CO)(Cc3ccccc3F)C2)n1` (centres undefined): 29.41%.
In the case of `CC(C)(C)c1cn2nc(N3CCC[C@@H]3CO)sc2n1`, the “Percent Effect” value (30 µM, 30.03 µM) is recorded as 20.83%.
For the compound `CN(C)C(=O)N1CCN(C(=O)c2ccc(Cl)c(Cl)c2)C(C)(C)C1`, where the note is “30.3 µM, […]”, the “Percent Effect” value is listed as 36.34%.
Still for that read-out and setting: with `CCc1nc(N2CCN(CCOC)CC2)c2cnn(C)c2n1` the figure was 9.143%.
Still for that read-out and setting: with `CCNC(=O)CN(CC)C(=O)Cc1csc(C(C)C)n1` the figure was 17.83%.
On the same count and under the same terms, with `Cc1ncccc1CNCC1COC2(CCCCC2)O1` (centres undefined) the figure was 19.04%; with `Cc1nc(NCCCn2cccn2)c2c(n1)c(C)nn2C`, -31.03%; with `O=C(CNC(=O)c1cnc2ccccc2c1O)NCCCn1ccnc1`, 15.36%.
For the compound `Cc1cc(F)ccc1N1CCC(N2C[C@@H](C)[C@@](C)(O)C2)CC1`, the “Percent Effect” value (30.3 µM, […]) is listed as 44.3%.
On the same count and under the same terms, next, `CN(C)C[C@@H]1CN(C(=O)c2cc(F)ccc2F)C[C@@H]1CO`: 22.29%.
Still for that read-out and setting: with `CN(C)C[C@@H]1CN(C(=O)Cc2ccccc2)C[C@@H]1CO` the figure was 22.9%; with `Cc1ccccc1CN1C[C@@H](CN(C)CCO)[C@@H](CO)C1`, 5.953%.
On the same count and under the same terms, next, `Cc1cc(F)ccc1N1CCC(N2C[C@@H](CN(C)C)[C@@H](CO)C2)CC1`: 95.44%.
For the compound `CN(CCO)C[C@@H]1CN(Cc2ccccc2C#N)C[C@@H]1CO`, where the note is “30.3 µM, […]”, the “Percent Effect” value was 12.29%.
In the case of `CN1CCN(C[C@@H]2CN(C3Cc4ccccc4C3)C[C@@H]2CO)CC1`, the “Percent Effect” value (30.3 µM, […]) is 4.168%.
